Results filed as inconclusive are left out. Active and inactive are the calls of the source. Unless noted, calls come from the whole dose curve; as a rule, active = well fitted curve in the direction sought with a large enough effect; inconclusive = small, poorly fitted or top-dose-only effect, or another doubt; inactive = no such curve, though single readings can be large; an effect the other way counts as inactive or inconclusive.
Experiments:
[1] = target: Vitamin D3 receptor (Homo sapiens) (UniProt P11473); test: qHTS assay for small molecule agonists of vitamin D receptor signaling (AID 588543; calls by dose curve;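 note: 0% = DMSO basal and 100% = reference agonist control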)
Vitamin D3 receptor (Homo sapiens), sequence (P11473 whole entry, looked up): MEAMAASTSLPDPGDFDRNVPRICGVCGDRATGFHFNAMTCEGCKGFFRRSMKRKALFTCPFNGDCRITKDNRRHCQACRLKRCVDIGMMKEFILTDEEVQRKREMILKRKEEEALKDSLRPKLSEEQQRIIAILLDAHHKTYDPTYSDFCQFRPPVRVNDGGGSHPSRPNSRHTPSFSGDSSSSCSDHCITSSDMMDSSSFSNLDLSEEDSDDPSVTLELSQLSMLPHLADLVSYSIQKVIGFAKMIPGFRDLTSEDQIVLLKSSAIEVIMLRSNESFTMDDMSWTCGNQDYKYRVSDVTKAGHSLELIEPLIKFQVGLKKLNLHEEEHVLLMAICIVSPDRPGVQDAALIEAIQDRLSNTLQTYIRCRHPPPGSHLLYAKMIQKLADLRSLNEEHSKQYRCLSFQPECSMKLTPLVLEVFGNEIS
Procedure, shortened: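 Reporter cells (HEK293T, VDR-UAS-bla) were seeded in medium with 2% charcoal-stripped serum and incubated 5 h, then compounds in concentration series were added for 16 h at 37 °C. Stimulation was scaled between DMSO basal and 50 nM 1α,25-dihydroxyvitamin D3.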

[2] = qHTS assay for small molecule agonists of retinoid X receptor alpha signaling (AID 588544; calls by dose curve;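 for activation: 0% = DMSO basal wells and 100% = reference agonist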); settings: HEK293T RXRa-UAS-bla, beta-lactamase reporter, 18 h; 530 nm emission
[3] = target: Retinoic acid receptor RXR-alpha (Homo sapiens) (UniProt P19793); test: as above
Retinoic acid receptor RXR-alpha (Homo sapiens), sequence (P19793 whole entry, looked up): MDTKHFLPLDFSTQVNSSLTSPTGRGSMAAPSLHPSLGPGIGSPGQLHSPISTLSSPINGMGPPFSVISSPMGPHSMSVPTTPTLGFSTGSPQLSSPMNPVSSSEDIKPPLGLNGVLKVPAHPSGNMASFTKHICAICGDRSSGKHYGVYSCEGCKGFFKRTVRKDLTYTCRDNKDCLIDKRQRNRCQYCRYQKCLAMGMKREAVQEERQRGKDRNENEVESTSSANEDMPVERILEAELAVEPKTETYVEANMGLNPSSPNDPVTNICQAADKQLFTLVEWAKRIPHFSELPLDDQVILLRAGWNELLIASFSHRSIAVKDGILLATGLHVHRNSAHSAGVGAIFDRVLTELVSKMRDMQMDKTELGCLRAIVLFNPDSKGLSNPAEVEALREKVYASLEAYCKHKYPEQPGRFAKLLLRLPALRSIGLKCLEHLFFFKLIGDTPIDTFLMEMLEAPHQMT

[4] = qHTS assay for small molecule antagonists of retinoid X receptor alpha signaling (AID 588546; active = well fitted inhibition curve with a large enough effect in the signal ratio, with a control signal flat, not every such curve was filed as active; the % refers to the signal ratio;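 note: cells stimulated with 9-cis-retinoic acid as agonist; % is set by controls: 0 for no effect and ±100 for the full control effect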); settings: HEK293T RXRa-UAS-bla, beta-lactamase ratio, antagonist mode; measured here: W530 green channel, cytotoxicity proxy
Procedure, shortened: (§1)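 Beta-lactamase reporter inhibition, read as CCF4 fluorescence ratio (ex 405, em 460/530 nm) after 2 h at RT. HEK293T UAS-bla cells, 2500/well, were stimulated with 9-cis-RA at 500 or 100 nM final alongside test compound for 18 h at 37 C.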

[5] = target: Retinoic acid receptor RXR-alpha (Homo sapiens) (UniProt P19793); test: as above; settings: HEK293T RXRa-UAS-bla, beta-lactamase ratio, antagonist mode
Procedure, shortened: as §1

[6] = target: Thyroid hormone receptor beta (Homo sapiens) (UniProt P10828); test: qHTS assay for small molecule antagonists of thyroid hormone receptor beta signaling (AID 588547; active = well fitted inhibition curve with a large enough effect in the signal ratio, with a control signal flat, not every such curve was filed as active; the % refers to the signal ratio;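 note: cells stimulated with 0.4 nM T3 agonist during compound exposure; series mostly up to about 77 µM; % is set by controls: 0 for no effect and ±100 for the full control effect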); settings: TR-UAS-bla HEK293, beta-lactamase ratio, antagonist mode, 18 h
Thyroid hormone receptor beta (Homo sapiens), sequence (P10828 whole entry, looked up): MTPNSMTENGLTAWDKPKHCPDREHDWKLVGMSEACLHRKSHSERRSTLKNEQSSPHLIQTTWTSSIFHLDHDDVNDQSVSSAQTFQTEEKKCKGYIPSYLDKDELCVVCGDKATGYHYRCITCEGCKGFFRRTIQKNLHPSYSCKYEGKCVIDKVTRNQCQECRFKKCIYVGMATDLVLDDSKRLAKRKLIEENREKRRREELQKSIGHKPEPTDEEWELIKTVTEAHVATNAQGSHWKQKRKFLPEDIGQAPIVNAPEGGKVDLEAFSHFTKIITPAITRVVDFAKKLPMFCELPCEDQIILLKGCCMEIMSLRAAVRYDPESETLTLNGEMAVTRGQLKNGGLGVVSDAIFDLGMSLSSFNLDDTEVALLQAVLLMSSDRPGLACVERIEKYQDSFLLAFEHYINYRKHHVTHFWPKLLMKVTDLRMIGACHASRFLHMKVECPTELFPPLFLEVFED
Procedure, shortened: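 TR-UAS-bla GripTite HEK293 cells in 2% charcoal/dextran FBS medium; compounds 0.59 nM to 92 uM with T3 at 0.4nM final, 18 h at 37 C. Beta-lactamase read by CCF4 fluorescence (460/530 nm); Hill fits gave IC50 and efficacy.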

[7] = target: Voltage-gated inwardly rectifying potassium channel KCNH2 (Homo sapiens) (UniProt Q12809); test: qHTS Assay for Small Molecule Inhibitors of the Human hERG Channel Activity (AID 588834);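 note: top concentration of the series differs between compounds; % is set by controls: 0 for no effect and ±100 for the full control effect; lower thallium flux fluorescence means stronger hERG block; nearly all actives have a fitted effect of over 50% in size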
Voltage-gated inwardly rectifying potassium channel KCNH2 (Homo sapiens), sequence (Q12809 whole entry, looked up): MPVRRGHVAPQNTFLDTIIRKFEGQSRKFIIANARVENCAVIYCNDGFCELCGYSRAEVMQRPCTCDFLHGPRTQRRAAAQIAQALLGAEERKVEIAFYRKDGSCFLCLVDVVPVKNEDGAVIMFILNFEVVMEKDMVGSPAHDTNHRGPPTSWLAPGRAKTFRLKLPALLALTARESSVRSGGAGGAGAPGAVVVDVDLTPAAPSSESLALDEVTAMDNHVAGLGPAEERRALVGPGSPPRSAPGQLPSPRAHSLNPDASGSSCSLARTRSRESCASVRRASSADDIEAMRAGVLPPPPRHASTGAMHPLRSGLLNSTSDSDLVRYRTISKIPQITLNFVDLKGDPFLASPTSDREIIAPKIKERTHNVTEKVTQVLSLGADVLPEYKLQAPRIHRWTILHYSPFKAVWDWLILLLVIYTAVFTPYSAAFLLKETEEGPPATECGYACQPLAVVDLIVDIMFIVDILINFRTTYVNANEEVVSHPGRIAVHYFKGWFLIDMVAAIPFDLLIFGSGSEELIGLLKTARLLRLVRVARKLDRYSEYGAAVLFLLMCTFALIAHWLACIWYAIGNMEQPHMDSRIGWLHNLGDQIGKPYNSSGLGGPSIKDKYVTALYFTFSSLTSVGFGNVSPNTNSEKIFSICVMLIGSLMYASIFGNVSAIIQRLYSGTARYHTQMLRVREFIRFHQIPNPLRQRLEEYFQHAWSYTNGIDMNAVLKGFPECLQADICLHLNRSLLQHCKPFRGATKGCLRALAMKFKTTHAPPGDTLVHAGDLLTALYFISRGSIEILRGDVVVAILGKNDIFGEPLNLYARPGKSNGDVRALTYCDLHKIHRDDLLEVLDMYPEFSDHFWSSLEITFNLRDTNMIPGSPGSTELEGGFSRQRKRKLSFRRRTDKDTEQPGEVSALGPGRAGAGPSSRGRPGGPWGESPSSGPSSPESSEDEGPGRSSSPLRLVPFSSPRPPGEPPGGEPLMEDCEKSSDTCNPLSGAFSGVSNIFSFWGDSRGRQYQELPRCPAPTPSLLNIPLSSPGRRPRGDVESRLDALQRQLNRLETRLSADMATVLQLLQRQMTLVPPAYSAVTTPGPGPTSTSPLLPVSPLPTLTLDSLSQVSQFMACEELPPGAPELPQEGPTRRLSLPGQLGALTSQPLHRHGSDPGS
Procedure, shortened: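 hERG-BacMam U2OS, 2000 cells/well; 0.7X FluxOR loading 1 hr RT dark; cpd ~10 min 37 °C; stim buffer; FDSS fluorescence 2 min @ 1 s; AC50 Hill fit.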

[8] = qHTS assay for small molecule agonists of the antioxidant response element (ARE) signaling pathway (AID 651741; active = well fitted activation curve with a large enough effect in the signal ratio; the % refers to the signal ratio; note: % of control where 0% means no effect)
Procedure, shortened: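 HepG2 ARE-bla cells plated at 2,000 cells/well and incubated 5 h at 37 C/5% CO2 received 23 nL compound in DMSO. After 16 h at 37 C, LiveBLAzer B/G FRET substrate was applied for 2 h at room temperature and fluorescence read.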

[9] = qHTS assay for small molecule activators of the p53 signaling pathway (AID 651743; active = well fitted activation curve with a large enough effect in the signal ratio, not every such curve was filed as active; the % refers to the signal ratio; note: series mostly up to about 92 µM; % of control where 0% means no effect); settings: HCT-116 p53RE-bla, beta-lactamase FRET ratio, 16 h; activation: stronger effect = higher value
Procedure, shortened: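 HCT-116 p53RE-bla, 4,000 cells/well; 5 h settle; cpd/DMSO 16 h, 37 C; LiveBLAzer B/G 2 h RT; fluorescence intensity.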

[10] = qHTS assay for small molecule activators of the nuclear factor-kappa B (NF-kB) signaling pathway (AID 651749; active = well fitted activation curve with a large enough effect in the signal ratio; the % refers to the signal ratio; note: series mostly up to about 77 µM; % of control where 0% means no effect); settings: NF-kB-bla ME-180 cells, beta-lactamase FRET ratio, 16 h; activation: stronger effect = higher value
Procedure, shortened: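 Incubation lasted 16 hr at 37C in 5% CO2 after 23 nL compound addition to ME-180 NF-kB-bla cells. Activation appears as beta-lactamase-mediated FRET loss.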

[11] = qHTS assay for small molecule disruptors of the mitochondrial membrane potential - 1 hr assay (AID 651754; calls by dose curve; note: % is set by controls: 0 for no effect and ±100 for the full control effect; nearly all actives have a fitted effect of over 35% in size)
Procedure, shortened: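 HepG2 cells, attached overnight at 37C, were exposed to compound or DMSO vehicle for 1 hr at 37C, 5% CO2, then stained with Mito-MPS dye for 30 min. Red aggregate versus green monomer fluorescence reports membrane potential.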

[12] = qHTS assay for small molecule disruptors of the mitochondrial membrane potential - 5 hr assay (AID 651755; calls by dose curve; note: % is set by controls: 0 for no effect and ±100 for the full control effect; nearly all actives have a fitted effect of over 40% in size)
Procedure, shortened: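 HepG2 cells (2,000/well), attached overnight, exposed to compound 5 hr at 37C, then Mito-MPS dye 30 min. Fluorescence read for monomers (490/535 nm) and aggregates (540/590 nm).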

[13] = target: Tumor necrosis factor (Homo sapiens) (UniProt P01375); test: qHTS assay to identify small molecules that stimulate Tumor Necrosis Factor-alpha (TNF-alpha) secretion (AID 651757; active = well fitted curve in the direction sought with a large enough effect in the signal ratio; the % refers to the signal ratio; note: 0% is about no effect)
Tumor necrosis factor (Homo sapiens), sequence (P01375 whole entry, looked up): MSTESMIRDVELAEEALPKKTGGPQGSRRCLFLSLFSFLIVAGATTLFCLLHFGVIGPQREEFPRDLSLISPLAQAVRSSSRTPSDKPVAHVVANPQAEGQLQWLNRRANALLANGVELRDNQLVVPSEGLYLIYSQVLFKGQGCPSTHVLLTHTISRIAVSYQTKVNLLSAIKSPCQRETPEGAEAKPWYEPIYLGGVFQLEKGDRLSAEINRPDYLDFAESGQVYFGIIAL
Procedure, shortened: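 THP-1 cells were exposed to compounds for 17 hrs at 37 C, after which secreted TNF-alpha was measured by homogeneous HTRF (TR-FRET) using cryptate- and XL665-labeled anti-TNF-alpha antibodies, read after 3 hr at room temperature.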

[14] = qHTS assay for environmental chemicals that activate the Aryl hydrocarbon Receptor (AhR) signaling pathway (AID 651777); settings: 1A2-DRE human hepatoma cells, luciferase, 24 h; activation: stronger effect = higher value; note: % of control where 0% means no effect; nearly all actives have a fitted effect of over 15% in size
Procedure, shortened: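 Stable CYP1A2 promoter/DRE-luciferase human hepatoma line treated 24 hr; One-Glo luminescence, 30 min RT.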

[15] = target: Peroxisome proliferator-activated receptor alpha (Homo sapiens) (UniProt Q07869); test: qHTS assay for small molecule agonists of the peroxisome proliferator-activated receptor alpha (PPARalpha) signaling pathway (AID 651778); settings: PathHunter PPARalpha complementation, chemiluminescence, 6 h; stronger effect = higher value; note: % of control where 0% means no effect
Peroxisome proliferator-activated receptor alpha (Homo sapiens), sequence (Q07869 whole entry, looked up, the tested form may be a part): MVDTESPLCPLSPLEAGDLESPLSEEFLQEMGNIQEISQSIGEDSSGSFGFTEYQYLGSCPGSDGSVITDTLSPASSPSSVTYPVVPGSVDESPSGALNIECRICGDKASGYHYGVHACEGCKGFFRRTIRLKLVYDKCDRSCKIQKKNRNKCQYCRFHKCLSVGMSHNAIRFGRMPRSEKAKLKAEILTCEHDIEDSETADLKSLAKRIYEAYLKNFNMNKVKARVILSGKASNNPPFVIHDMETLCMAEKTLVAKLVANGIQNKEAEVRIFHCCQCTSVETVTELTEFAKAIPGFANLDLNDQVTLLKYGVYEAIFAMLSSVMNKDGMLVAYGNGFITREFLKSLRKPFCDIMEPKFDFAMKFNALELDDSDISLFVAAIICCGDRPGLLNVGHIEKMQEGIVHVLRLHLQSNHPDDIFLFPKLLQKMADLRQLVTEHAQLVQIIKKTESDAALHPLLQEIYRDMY
Procedure, shortened: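 Enzyme-fragment complementation assay in which ligand-bound PPARalpha translocates and forms an active enzyme that generates chemiluminescence. Cells were plated overnight, exposed to compound for 6 hr at 37 C, and then given detection reagent for 60 min at room temperature.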

[16] = target: Nuclear receptor ROR-gamma (Homo sapiens) (UniProt P51449); test: qHTS assay for small molecule antagonists of the retinoid-related orphan receptor gamma (ROR-gamma) signaling pathway (AID 651802); note: series mostly up to about 92 µM; % is set by controls: 0 for no effect and ±100 for the full control effect; nearly all actives have a fitted effect of over 60% in size
Nuclear receptor ROR-gamma (Homo sapiens), sequence (P51449 whole entry, looked up): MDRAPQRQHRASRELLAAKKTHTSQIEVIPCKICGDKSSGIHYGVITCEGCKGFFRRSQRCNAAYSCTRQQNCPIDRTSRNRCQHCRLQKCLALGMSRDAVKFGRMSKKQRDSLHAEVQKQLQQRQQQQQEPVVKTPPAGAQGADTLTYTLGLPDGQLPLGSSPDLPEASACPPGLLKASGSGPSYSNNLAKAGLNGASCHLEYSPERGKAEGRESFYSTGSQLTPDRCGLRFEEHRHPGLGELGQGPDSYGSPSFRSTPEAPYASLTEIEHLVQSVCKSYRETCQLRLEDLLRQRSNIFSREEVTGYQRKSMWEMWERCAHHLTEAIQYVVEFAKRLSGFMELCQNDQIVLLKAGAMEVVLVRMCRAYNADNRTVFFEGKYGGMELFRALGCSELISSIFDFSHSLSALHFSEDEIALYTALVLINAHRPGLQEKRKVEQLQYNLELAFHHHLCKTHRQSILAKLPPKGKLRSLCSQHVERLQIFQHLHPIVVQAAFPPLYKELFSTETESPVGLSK
Procedure, shortened: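 CHO cells carrying TET-inducible ROR-gamma and an ROR response element–luciferase reporter were exposed to compound, then induced with doxycycline. After 16hr at 37C, luminescence was read; lower signal indicates antagonism.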

[17] = qHTS assay for small molecule agonists of the antioxidant response element (ARE) signaling pathway measured by Nrf2-dependant transcriptional activity (AID 720636; active = well fitted curve in the direction sought with a large enough effect in the repeat runs; an effect the other way counts as inactive or inconclusive;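 note: HepG2 cells with an ARE-driven luciferase reporter; % of control where 0% means no effect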)
Procedure, shortened: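 Reporter gene assay, HepG2 ARE-luc: 16 hr compound, 37 C, 5% CO2; read-out luciferase luminescence.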

[18] = qHTS assay for small molecule antagonists of the retinoid-related orphan receptor gamma (ROR-gamma) signaling pathway - cell viability counter screen (AID 720652; active = well fitted curve in the direction sought with a large enough effect in the repeat runs; an effect the other way counts as inactive or inconclusive;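 note: series mostly up to about 92 µM; compound exposure lasted 16 hr before ATP read; % is set by controls: 0 for no effect and ±100 for the full control effect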)
Procedure, shortened: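 Counter screen in CHO cells carrying TET-inducible ROR-gamma and an ROR response element-luciferase reporter; cells plated 5 hr, compound pinned, doxycycline added, then 16 hr at 37 C. Viability read as intracellular ATP by CellTiter-Glo luminescence.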

[19] = qHTS assay for small molecule agonists of the antioxidant response element (ARE) signaling pathway measured by Nrf2-dependant transcriptional activity - cell viability counter screen (AID 720653; active = well fitted curve in the direction sought with a large enough effect in the repeat runs; an effect the other way counts as inactive or inconclusive; note: % is set by controls: 0 for no effect and ±100 for the full control effect); settings: ARE-bla HepG2 viability, CellTiter-Glo ATP luminescence, 16 h; stronger effect = lower value
Procedure, shortened: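 ARE-bla HepG2 cells treated with compounds for 16 h at 37C; this counter screen measures viability as intracellular ATP by CellTiter-Glo luminescence after 30 min at room temperature.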

[20] = qHTS assay for cell viability of HEK293 cells (AID 743288); settings: ATP luminescence (CellTiter-Glo), 18 h; max response: stronger effect = lower value; note: % is set by controls: 0 for no effect and ±100 for the full control effect; nearly all actives have a fitted effect of over 50% in size
Procedure, shortened: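 HEK293 parental, 2,000 cells/well; ≥5 h pre-incubation 37 C; pintool compound addition; 18 h, 37 C; CellTiter-Glo 30 min RT; luminescence read.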

[21] = qHTS assay for cell viability of the p53RE-bla HCT-116 cell line (AID 743292); note: % is set by controls: 0 for no effect and ±100 for the full control effect; nearly all actives have a fitted effect of over 55% in size
Procedure, shortened: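 Readout: CellTiter-Glo luminescence after 30 min RT. Treatment: compounds in DMSO, 16 h, 37 C. Cells: CellSensor p53RE-bla HCT-116, 4,000/well, preincubated 5 h.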

[22] = target: Nuclear receptor subfamily 1 group I member 2 (Rattus norvegicus) (UniProt Q9R1A7); test: qHTS assay for small molecule activators of the rat pregnane X receptor (rPXR) signaling pathway (AID 651751; call rule not given here; note: 0% is about no effect); settings: rPXR reporter cells, luciferase (One-Glo), 24 h
Nuclear receptor subfamily 1 group I member 2 (Rattus norvegicus), sequence (Q9R1A7 whole entry, looked up): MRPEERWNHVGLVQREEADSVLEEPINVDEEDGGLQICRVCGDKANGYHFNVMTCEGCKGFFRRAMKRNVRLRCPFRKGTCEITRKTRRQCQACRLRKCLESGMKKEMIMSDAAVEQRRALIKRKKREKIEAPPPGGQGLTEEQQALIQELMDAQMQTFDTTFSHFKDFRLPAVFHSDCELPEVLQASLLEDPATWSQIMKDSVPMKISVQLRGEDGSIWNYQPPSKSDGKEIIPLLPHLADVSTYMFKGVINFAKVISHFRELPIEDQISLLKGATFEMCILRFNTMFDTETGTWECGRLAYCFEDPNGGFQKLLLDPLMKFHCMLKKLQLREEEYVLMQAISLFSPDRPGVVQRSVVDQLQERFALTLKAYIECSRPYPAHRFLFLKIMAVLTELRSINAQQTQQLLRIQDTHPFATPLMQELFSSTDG

[23] = qHTS assay for small molecule activators of the human pregnane X receptor (PXR) signaling pathway (AID 720659; call rule not given here; note: 0% is about no effect)

CC(Cl)Cl
inactive: outcome [1] | Potency [3] | max response [5] 21.2% | activity change % (negative = inhibition) [6] -1.63% | Potency [7] | Potency [8] | activation [9] -4.47% | activation [10] 3.47% | Potency [11] | Potency [12] | outcome [13] | activation [14] -0.961% | max response [15] 4.62% | Potency [16] | outcome [17] | Potency [18] | max response [19] -2.99% | max response [20] -4.5% | Potency [21] | max response [22] -1.43% | outcome [23]
-2.19%: max response [4]
-6.24%: max response [2]
